The supplement of paper PMC7411054
Where a name gives a salt, the structure may show the parent alone.

How the values were obtained:
Conditions in all cases: treatment time: 24 h
WPMY1-GM130-SQSTM1 [1] = assay: lowest phenotypically active concentration; higher = less potent
Outline: (§1)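 After 24 h at 0.3, 1, 3 or 9 µM, with four wells per treatment, fifteen gene-edited A549, HepG2 and WPMY1 reporter lines carrying BFP, GFP and RFP/FusionRed were imaged live. Each well's live-cell features were expressed relative to solvent control wells. Deviation required ≥3 of 4 wells past the 95th percentile of control Euclidean distances, and reproducibility a median replicate Pearson correlation over the 95th percentile of non-replicates. Phenotypic activity rested on both.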

A549-ACTB-RAB5A = assay: phenotypically active (imaging signature differs from DMSO and reproducible) at any of 0.3-9 uM (binary (1 = active, 0 = inactive)); higher = active
Outline: as §1

A549-CANX-COX4 = assay: as above
Outline: as §1

A549-GM130-SQSTM1 = assay: as above
Outline: as §1

A549-TP53BP1-CLTA = assay: as above
Outline: as §1

A549-TUBA1B-RELA = assay: as above
Outline: as §1

HepG2-ACTB-RAB5A = assay: as above
Outline: as §1

HepG2-CANX-COX4 [2] = assay: as above
Outline: as §1

HepG2-GM130-SQSTM1 [3] = assay: as above
Outline: as §1

HepG2-TP53BP1-CLTA = assay: as above
Outline: as §1

HepG2-TUBA1B-RELA [4] = assay: as above
Outline: as §1

WPMY1-ACTB-RAB5A [5] = assay: as above
Outline: as §1

WPMY1-CANX-COX4 = assay: as above
Outline: as §1

WPMY1-GM130-SQSTM1 [6] = assay: as above
Outline: as §1

WPMY1-TP53BP1-CLTA = assay: as above
Outline: as §1

WPMY1-TUBA1B-RELA = assay: as above
Outline: as §1

HepG2-CANX-COX4 [7] = assay: lowest phenotypically active concentration; higher = less potent
Outline: as §1

HepG2-TUBA1B-RELA [8] = assay: as above
Outline: as §1

WPMY1-ACTB-RAB5A [9] = assay: as above
Outline: as §1

HepG2-GM130-SQSTM1 [10] = assay: as above
Outline: as §1

SMILES	lowest phenotypically active concentration (WPMY1-GM130-SQSTM1 [1]) [µM]	phenotypically active (A549-ACTB-RAB5A)	phenotypically active (A549-CANX-COX4)	phenotypically active (A549-GM130-SQSTM1)	phenotypically active (A549-TP53BP1-CLTA)	phenotypically active (A549-TUBA1B-RELA)	phenotypically active (HepG2-ACTB-RAB5A)	phenotypically active (HepG2-CANX-COX4 [2])	phenotypically active (HepG2-GM130-SQSTM1 [3])	phenotypically active (HepG2-TP53BP1-CLTA)	phenotypically active (HepG2-TUBA1B-RELA [4])	phenotypically active (WPMY1-ACTB-RAB5A [5])	phenotypically active (WPMY1-CANX-COX4)	phenotypically active (WPMY1-GM130-SQSTM1 [6])	phenotypically active (WPMY1-TP53BP1-CLTA)	phenotypically active (WPMY1-TUBA1B-RELA)	lowest phenotypically active concentration (HepG2-CANX-COX4 [7]) [µM]	lowest phenotypically active concentration (HepG2-TUBA1B-RELA [8]) [µM]	lowest phenotypically active concentration (WPMY1-ACTB-RAB5A [9]) [µM]	lowest phenotypically active concentration (HepG2-GM130-SQSTM1 [10]) [µM]
CC(C)NCC(O)COc1ccc(CC(N)=O)cc1 (stereo not drawn) [atenolol-()]	9	0 (inactive)	0 (inactive)	1 (active)	0 (inactive)	0 (inactive)	0 (inactive)	0 (inactive)	0 (inactive)	0 (inactive)	0 (inactive)	0 (inactive)	0 (inactive)	1 (active)	1 (active)	0 (inactive)				
CCOc1nc(NC(=O)Cc2cc(OC)ccc2OC)cc(N)c1C#N		0 (inactive)	0 (inactive)	0 (inactive)	0 (inactive)	1 (active)	0 (inactive)	0 (inactive)	0 (inactive)	0 (inactive)	0 (inactive)	0 (inactive)	0 (inactive)	0 (inactive)	0 (inactive)	0 (inactive)				
CCCCCCCCCCCCC/C=C/[C@H](O)[C@H](N)CO [D-erythro-Sphingosine (synthetic)]	9	0 (inactive)	0 (inactive)	1 (active)	0 (inactive)	0 (inactive)	0 (inactive)	0 (inactive)	0 (inactive)	0 (inactive)	0 (inactive)	0 (inactive)	0 (inactive)	1 (active)	0 (inactive)	0 (inactive)				
C[C@@H]1CN(Cc2ccc(F)cc2)[C@@H](C)CN1C(=O)c1cc2c(C(=O)C(=O)N(C)C)cn(C)c2cc1Cl [SCIO 469 hydrochloride]		0 (inactive)	0 (inactive)	0 (inactive)	0 (inactive)	0 (inactive)	1 (active)	1 (active)	0 (inactive)	1 (active)	1 (active)	1 (active)	1 (active)	0 (inactive)	0 (inactive)	0 (inactive)	1	9	1	
C[C@H](NC(=O)c1sccc1OCc1ccc(Cl)cc1)c1ccccc1	3	0 (inactive)	0 (inactive)	0 (inactive)	1 (active)	0 (inactive)	0 (inactive)	0 (inactive)	0 (inactive)	0 (inactive)	0 (inactive)	1 (active)	0 (inactive)	1 (active)	1 (active)	0 (inactive)			≤ 0.3	
O=C(O)COc1ccc(Br)cc1/C=C1\SC(=S)N(Cc2cccnc2)C1=O	3	0 (inactive)	0 (inactive)	1 (active)	0 (inactive)	0 (inactive)	0 (inactive)	0 (inactive)	1 (active)	0 (inactive)	0 (inactive)	0 (inactive)	0 (inactive)	1 (active)	0 (inactive)	0 (inactive)				3
S=c1[nH]cnc2nc[nH]c12 [mercaptopurine]	9	0 (inactive)	0 (inactive)	0 (inactive)	0 (inactive)	0 (inactive)	1 (active)	1 (active)	0 (inactive)	0 (inactive)	1 (active)	0 (inactive)	1 (active)	1 (active)	0 (inactive)	1 (active)	9	9		
Cc1cc(C(=O)Nc2cccc(C(=O)Nc3cccc(C(F)(F)F)c3)c2)on1		0 (inactive)	0 (inactive)	0 (inactive)	0 (inactive)	0 (inactive)	0 (inactive)	1 (active)	0 (inactive)	0 (inactive)	0 (inactive)	0 (inactive)	0 (inactive)	0 (inactive)	0 (inactive)	0 (inactive)	1			
Cc1ccc(-n2sc3ccccc3c2=O)cc1	9	0 (inactive)	0 (inactive)	0 (inactive)	0 (inactive)	0 (inactive)	0 (inactive)	1 (active)	1 (active)	0 (inactive)	0 (inactive)	1 (active)	0 (inactive)	1 (active)	0 (inactive)	0 (inactive)	9		9	9
CO[C@H]1C=CO[C@@]2(C)Oc3c(C)c(O)c4c(O)c(c(/C=N/N5CCN(C)CC5)c(O)c4c3C2=O)NC(=O)C(C)=CC=C[C@H](C)[C@H](O)[C@@H](C)[C@@H](O)[C@@H](C)[C@H](OC(C)=O)[C@@H]1C [Rifampicin]		0 (inactive)	0 (inactive)	1 (active)	0 (inactive)	0 (inactive)	0 (inactive)	1 (active)	0 (inactive)	0 (inactive)	0 (inactive)	0 (inactive)	0 (inactive)	0 (inactive)	0 (inactive)	0 (inactive)	3			
NS(=O)(=O)c1cc2c(cc1C(F)(F)F)NC(Cc1ccccc1)NS2(=O)=O (stereo not drawn) [bendroflumethiazide]		0 (inactive)	0 (inactive)	0 (inactive)	0 (inactive)	0 (inactive)	0 (inactive)	1 (active)	0 (inactive)	0 (inactive)	0 (inactive)	0 (inactive)	0 (inactive)	0 (inactive)	0 (inactive)	0 (inactive)	3			
CCCc1cc2c(N3CCN(C4=NCC(C)(C)S4)CC3)ncnc2s1 [MI 2 dihydrochloride]	9	0 (inactive)	0 (inactive)	1 (active)	0 (inactive)	0 (inactive)	1 (active)	1 (active)	1 (active)	1 (active)	0 (inactive)	1 (active)	0 (inactive)	1 (active)	0 (inactive)	0 (inactive)	9		3	9
CC(C)N(CCCNC(=O)Nc1ccc(C(C)(C)C)cc1)C[C@H]1O[C@@H](n2cc(Br)c3c(N)ncnc32)[C@H](O)[C@@H]1O	9	0 (inactive)	0 (inactive)	0 (inactive)	1 (active)	0 (inactive)	1 (active)	1 (active)	1 (active)	1 (active)	1 (active)	1 (active)	1 (active)	1 (active)	1 (active)	1 (active)	9	9	3	3
CCc1c(C(=O)Nc2cc(S(=O)(=O)N(CC)CC)ccc2O)[nH]c(C)c1C(C)=O	9	0 (inactive)	0 (inactive)	0 (inactive)	0 (inactive)	0 (inactive)	1 (active)	1 (active)	0 (inactive)	0 (inactive)	0 (inactive)	0 (inactive)	0 (inactive)	1 (active)	0 (inactive)	0 (inactive)	9			
COCCCOc1ccnc(CS(=O)c2nc3ccccc3[nH]2)c1C (stereo not drawn) [rabeprazole]		0 (inactive)	0 (inactive)	0 (inactive)	0 (inactive)	0 (inactive)	1 (active)	0 (inactive)	0 (inactive)	0 (inactive)	1 (active)	0 (inactive)	0 (inactive)	0 (inactive)	0 (inactive)	0 (inactive)		9		
CC(C)(C)c1ccc(C(=O)Nc2cn3cc(-n4ccnc4)ccc3n2)cc1		0 (inactive)	0 (inactive)	0 (inactive)	0 (inactive)	0 (inactive)	1 (active)	0 (inactive)	0 (inactive)	0 (inactive)	0 (inactive)	0 (inactive)	0 (inactive)	0 (inactive)	0 (inactive)	0 (inactive)				
COc1ccc(S(=O)(=O)ON=C2C=C(C)C(=O)C(C)=C2)cc1		0 (inactive)	0 (inactive)	1 (active)	0 (inactive)	1 (active)	0 (inactive)	0 (inactive)	0 (inactive)	0 (inactive)	0 (inactive)	0 (inactive)	0 (inactive)	0 (inactive)	0 (inactive)	1 (active)				
Nc1nnc2[nH]c3ccccc3nc1-2		0 (inactive)	0 (inactive)	0 (inactive)	0 (inactive)	0 (inactive)	0 (inactive)	1 (active)	0 (inactive)	0 (inactive)	0 (inactive)	0 (inactive)	0 (inactive)	0 (inactive)	0 (inactive)	0 (inactive)	9			
O=C(O)[C@H]1CCCC[C@H]1C(=O)N1CCc2ccccc2[C@H]1CN1C(=O)c2ccccc2C1=O		0 (inactive)	0 (inactive)	0 (inactive)	0 (inactive)	0 (inactive)	1 (active)	0 (inactive)	1 (active)	0 (inactive)	1 (active)	0 (inactive)	0 (inactive)	0 (inactive)	0 (inactive)	0 (inactive)		9		9
CCCCCCCN(CC)CCCC(O)c1ccc(NS(C)(=O)=O)cc1 (stereo not drawn) [ibutilide]	3	0 (inactive)	0 (inactive)	0 (inactive)	0 (inactive)	0 (inactive)	0 (inactive)	0 (inactive)	0 (inactive)	0 (inactive)	0 (inactive)	0 (inactive)	0 (inactive)	1 (active)	0 (inactive)	0 (inactive)				
O=c1cc(-c2ccc(O)cc2)oc2cc(O)cc(O)c12 [Apigenin]	9	0 (inactive)	0 (inactive)	0 (inactive)	0 (inactive)	0 (inactive)	0 (inactive)	0 (inactive)	1 (active)	1 (active)	1 (active)	0 (inactive)	0 (inactive)	1 (active)	1 (active)	1 (active)		9		9
